Laboratory results: PubChem BioAssay
Active and inactive are the calls of the source. How the calls were made is not given here.

Target: Pantothenate synthetase (Mycobacterium tuberculosis (strain ATCC 25618 / H37Rv)) (UniProt P9WIL5)
Experiment: Coupled enzyme confirmation of inhibitors against recombinant Mtb PanC (AID 375);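 further: 0% = full reaction with vehicle and 100% = no enzyme background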
Conditions: coupled enzyme assay; at 10 µM, active compounds read high

Chain of Pantothenate synthetase (Mycobacterium tuberculosis (strain ATCC 25618 / H37Rv)) (P9WIL5 whole entry, looked up): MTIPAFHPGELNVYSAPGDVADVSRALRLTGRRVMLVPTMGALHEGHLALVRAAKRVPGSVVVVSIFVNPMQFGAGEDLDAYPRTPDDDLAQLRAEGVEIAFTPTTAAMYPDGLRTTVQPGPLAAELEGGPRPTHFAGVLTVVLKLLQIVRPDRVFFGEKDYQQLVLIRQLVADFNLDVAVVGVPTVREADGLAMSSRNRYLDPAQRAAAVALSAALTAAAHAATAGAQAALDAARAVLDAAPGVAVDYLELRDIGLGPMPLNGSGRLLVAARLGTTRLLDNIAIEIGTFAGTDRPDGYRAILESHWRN

Structure (SMILES)	inhibition
O=C(NCC(=O)N(CCc1ccccc1)C(C(=O)NC1CCCC1)c1cccnc1)c1ccco1 (stereo not given)	3% (inactive)
CCC1CCCCN1CCCNC(=O)c1ccc(CS(=O)(=O)Cc2ccccc2F)o1 (stereo not given)	4% (inactive)
O=C(CSc1nnc(CNC(=O)c2cccs2)o1)Nc1cccc(C(F)(F)F)c1	0% (inactive)
Nc1nc(F)nc2c1ncn2[C@@H]1O[C@H](CO)[C@@H](O)[C@@H]1O	0% (inactive)
O=C(NCCCN1CCOCC1)C1CC(=O)N(CCc2ccccc2)C1 (stereo not given)	4% (inactive)
Cc1noc(C)c1CSc1ccccc1C(=O)N1CCN(c2ccccc2)CC1	0% (inactive)
Cc1cccc(NC(=O)c2cc3ccccc3o2)c1	5% (inactive)
O=C(Nc1ccncc1)c1cncc(Br)c1	0% (inactive)
c1csc(-c2nc3nc4ccccc4nc3n2Cc2ccc3c(c2)OCO3)c1	0% (inactive)
CCn1c(Cc2ccccc2)nnc1SCC(=O)Nc1nc2ccccc2s1	2% (inactive)
S=C(N=Nc1ccccc1)NNc1ccccc1	0% (inactive)
CCN(CC)c1ccc(NC(=O)c2cncc(Br)c2)cc1	0% (inactive)
COCCn1c(C)cc(C(=O)COC(=O)CCN2C(=O)c3ccccc3C2=O)c1C	0% (inactive)
CCC1c2ccc(C)n2CCN1C(=O)Nc1ccccc1OC (stereo not given)	9% (inactive)
CC(=O)Nc1ccc(S(=O)(=O)N2CCN=C2C)cc1	3% (inactive)
COc1ccc(-c2cnc(SCC(=O)Nc3ccc4c(c3)OCO4)n2Cc2ccco2)cc1	0% (inactive)
Clc1cccc(-c2nnc3sc(-c4ccccc4)nn23)c1	0% (inactive)
O=C(NC1=NCCS1)NC12CC3CC(CC(C3)C1)C2	2% (inactive)
Cc1ccc(C(c2sc3nc(C)nn3c2O)N2CC(C)OC(C)C2)cc1 (stereo not given)	0% (inactive)
Cc1ccc(C(=O)C2COC(=O)C2)cc1 (stereo not given)	0% (inactive)

Structure (SMILES)	inhibition
Cc1ccc(C)c(S(=O)(=O)n2cnc3ccccc32)c1	0% (inactive)
CC1(C)S[C@@H]2[C@H](NC(=O)[C@H](N)c3ccccc3)C(=O)N2[C@H]1C(=O)O	2% (inactive)
O=C(Cn1nnc(-c2ccc(S(=O)(=O)N3CCCC3)cc2)n1)NCC1CCCO1 (stereo not given)	0% (inactive)
Cc1c(NC(=O)C(C)Oc2ncnc3ccccc23)c(=O)n(-c2ccccc2)n1C (stereo not given)	0% (inactive)
O=c1c(CN2CCN(Cc3ccccc3)CC2)coc2ccc(Cl)cc12	0% (inactive)
Cc1ccc(-n2c(-c3ccncc3)nnc2-c2cccs2)cc1	1% (inactive)
C=CCn1c(SCC(=O)Nc2ccccc2OC)nnc1-c1ccccn1	3% (inactive)
Nc1nonc1N1CCCCC1	0% (inactive)
CCOc1ccc(C(=O)N2CCN(C(=O)c3ccco3)CC2)cc1OCC	1% (inactive)
CC1Cn2c(nnc2-c2ccc(F)cc2)S1 (stereo not given)	6% (inactive)
COc1ccc(S(=O)(=O)N(C)C2CCN(C)CC2)cc1	0% (inactive)
Cc1ccc2nc(/C(C#N)=N/O)[nH]c2c1	10% (inactive)
O=C(Nc1nccs1)c1ccc(Cl)c(S(=O)(=O)N2CCCCC2)c1	0% (inactive)
O=S(=O)(Nc1cccnc1)c1cc(Cl)ccc1Cl	0% (inactive)
CS(=O)(=O)N1CCCC(C(=O)NCCCN2CCc3ccccc3C2)C1 (stereo not given)	2% (inactive)
CCOC(=O)C1=C(C)Nc2nc(SCC(=O)OC)nn2C1c1cc(F)cc(F)c1 (stereo not given)	3% (inactive)
Cc1cccc(C(=O)O)c1NC(=O)c1ccc(F)cc1	1% (inactive)
COc1ccc(C(CC(=O)O)NC(=O)c2ccccc2)cc1OC (stereo not given)	0% (inactive)
Cc1ccc2nc3c(cc(C(=O)NCC4CCCO4)n3C)c(=O)n2c1 (stereo not given)	0% (inactive)
CCOc1ccc(NC(=O)CSc2nnc(COc3c(C)cccc3C)o2)cc1	1% (inactive)
